A short description of assay [1]: compound effects on lung adenocarcinoma cell viability – A549, calcein-AM fluorescence, 48 h, basal, profiling panel (AID 1162). Further: test concentration not given here. The conditions noted are these: higher = more signal.
Assay [2] is described as follows: compound effects on differentiated 3T3-L1 adipocyte viability – cell-based, 3T3-L1 adipocytes, calcein-AM fluorescence, 48 h, basal, profiling panel (AID 1163). Further: test concentration not given here. The conditions noted are these: 3T3-L1 adipocytes viability, higher = more signal.
A short description of assay [3]: compound effects on hepatocellular carcinoma cell viability – HepG2, calcein-AM fluorescence, 48 h, basal, profiling panel (AID 1164). Further: test concentration not given here. The conditions noted are these: higher = more signal.
Assay [4] is described as follows: compound effects on multiple myeloma cell viability – MM1S, calcein-AM fluorescence, 48 h, basal, profiling panel (AID 1165).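 Further: viability of MM1S multiple myeloma cells under basal unstimulated conditions; test concentration not given here.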 To be noted: higher = more signal.
The nature of assay [5]: calcein-AM signal in unstimulated myeloma cells – cell-based, calcein-AM fluorescence, 48 h, PK04 Diversity Set, profiling panel (AID 1166).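 Further: cells grown under basal conditions without added stimulus; test concentration not given here.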 The conditions noted are these: RPMI8226 myeloma viability, higher = more signal.
Assay [6] is described as follows: JC-1 mitochondrial signal, unstimulated HepG2 cells – cell-based, JC-1 fluorescence, 24 h, 100 nL compound, profiling panel (AID 1167). Further: test concentration not given here. The conditions noted are these: HepG2 mitochondrial potential, higher = more signal.
A short description of assay [7]: JC-1 mitochondrial signal, unstimulated adipocytes – cell-based, JC-1 fluorescence, 3T3-L1 adipocytes, 24 h, 100 nL compound, profiling panel (AID 1168). Further: test concentration not given here. To be noted: JC-1 mitochondrial fluorescence, higher = more signal, called active from +8 up or from −8 down.
A short description of assay [8]: JC-1 mitochondrial signal, unstimulated myeloma cells – cell-based, JC-1 fluorescence, RPMI8226, 24 h, 100 nL compound, profiling panel (AID 1169). Further: test concentration not given here. To be noted: JC-1 mitochondrial potential fluorescence, higher = more signal.
Assay [9] can be described thus: JC-1 mitochondrial signal, unstimulated MM1S myeloma – cell-based, JC-1 fluorescence, 24 h, 100 nL compound, profiling panel (AID 1170). Further: test concentration not given here. The conditions noted are these: MM1S mitochondrial potential, higher = more signal.
Assay [10] can be described thus: resazurin metabolic signal in A549 cells – cell-based, resazurin fluorescence, 24 h, PK04 Diversity Set, profiling panel (AID 1171). Further: test concentration not given here. To be noted: A549 viability, higher = more signal, called active from +8 up or from −8 down.
Assay [11] can be described thus: resazurin metabolic signal in HepG2 cells – cell-based, resazurin fluorescence, 24 h, PK04 Diversity Set, profiling panel (AID 1172). Further: test concentration not given here. The conditions noted are these: HepG2 viability, higher = more signal.
Assay [12] in a line: budding yeast growth changes without added modifier – OD600, strain BY4716, 24 h, basal condition, primary screen (AID 1173). The conditions noted are these: S. cerevisiae BY4716 growth, OD600, 24 h; higher = more signal, called active from +8 up or from −8 down.
The nature of assay [13]: viability profiling in MM1S myeloma cells – cell-based, resazurin fluorescence, basal, 24 h, PK04 Diversity Set, profiling panel (AID 1174). Further: test concentration not given here. The conditions noted are these: higher = more signal, called active from +8 up or from −8 down.
Assay [14] has as its target Dihydroorotate dehydrogenase (quinone), mitochondrial (Plasmodium falciparum (isolate 3D7)) (UniProt Q08210). As to the kind of experiment: inhibition of P. falciparum DHODH – biochemical, C-terminal His tag, absorbance 600 nm, primary screen (AID 1175).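 Further: recombinant parasite enzyme with a five histidine tag at its C terminus; test concentration not given here.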 The conditions noted are these: PfDHODH enzyme, DCIP absorbance 600 nm; higher = more signal, called active from +8 up or from −8 down.

The nature of assay [15]: inhibition of PAO1 biofilm formation – strain PAO1, LB-PBS medium, absorbance 600 nm, primary screen (AID 1176). Further: test concentration not given here. The conditions noted are these: P. aeruginosa PAO1 growth/biofilm, A600, 12 h; higher = more signal.
Assay [16] can be described thus: growth modulation of vineyard yeast isolate – strain RM11-1a, OD600, basal, 24 h, primary screen (AID 1177).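 Further: cultures grown under basal conditions with no added stressor; test concentration not given here.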 To be noted: S. cerevisiae RM11-1a growth, OD600, 24 h; higher = more signal, called active from +8 up or from −8 down.
Assay [17] in a line: growth of efflux-deficient E. coli DRC39 – strain DRC39, OD650, 24 h, E. coli filamentation inducers, primary screen (AID 1178).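 Further: growth measured as culture turbidity by optical density at 650 nm; test concentration not given here.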 The conditions noted are these: E. coli DRC39 acrAB, higher = more signal, called active from +8 up or from −8 down.
Assay [18] is described as follows: growth of efflux-deficient E. coli DRC39 – strain DRC39, OD650, 48 h, E. coli filamentation inducers, primary screen (AID 1179).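 Further: screen aims at cell division blockers that make cells filament.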 The conditions noted are these: E. coli DRC39 delta-acrAB growth, higher = more signal, called active from +8 up or from −8 down.
Assay [19] in a line: viability profiling in RPMI8226 myeloma cells – cell-based, resazurin fluorescence, basal, 24 h, PK04 Diversity Set, profiling panel (AID 1180).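 Further: RPMI8826 multiple myeloma cell line at 5000 cells per well; test concentration not given here.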 To be noted: higher = more signal. (In general: The colour change of resazurin is a common sign of viable cells or microbes.)
In assay [20] the target is E3 ubiquitin-protein ligase XIAP (Homo sapiens) (UniProt P98170). As to the kind of experiment: small molecules binding XIAP protein – biophysical, small-molecule microarray, fluorescence 635 nm, primary screen (AID 1181).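 Further: score merges 667 nm emission and signal to noise over triplicate slides.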 To be noted: higher = more signal.

The values below come from PubChem BioAssay.

The source made the active and inactive calls. Unless noted, how the calls were made is not given here.

E3 ubiquitin-protein ligase XIAP (Homo sapiens), sequence (P98170 whole entry, looked up): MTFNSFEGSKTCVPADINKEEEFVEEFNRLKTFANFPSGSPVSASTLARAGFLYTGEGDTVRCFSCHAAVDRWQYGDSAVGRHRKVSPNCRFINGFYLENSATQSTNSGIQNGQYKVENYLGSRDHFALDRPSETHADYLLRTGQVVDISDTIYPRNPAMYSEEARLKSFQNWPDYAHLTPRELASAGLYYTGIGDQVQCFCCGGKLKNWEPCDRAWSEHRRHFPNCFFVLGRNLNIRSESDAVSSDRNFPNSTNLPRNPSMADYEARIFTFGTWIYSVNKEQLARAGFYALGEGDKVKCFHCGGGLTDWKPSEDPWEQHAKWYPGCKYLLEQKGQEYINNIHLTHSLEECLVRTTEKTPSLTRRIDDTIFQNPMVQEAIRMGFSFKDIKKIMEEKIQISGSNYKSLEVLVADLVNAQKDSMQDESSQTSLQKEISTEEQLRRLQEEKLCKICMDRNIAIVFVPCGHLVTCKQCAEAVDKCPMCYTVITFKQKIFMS
Dihydroorotate dehydrogenase (quinone), mitochondrial (Plasmodium falciparum (isolate 3D7)), sequence (Q08210 whole entry, looked up): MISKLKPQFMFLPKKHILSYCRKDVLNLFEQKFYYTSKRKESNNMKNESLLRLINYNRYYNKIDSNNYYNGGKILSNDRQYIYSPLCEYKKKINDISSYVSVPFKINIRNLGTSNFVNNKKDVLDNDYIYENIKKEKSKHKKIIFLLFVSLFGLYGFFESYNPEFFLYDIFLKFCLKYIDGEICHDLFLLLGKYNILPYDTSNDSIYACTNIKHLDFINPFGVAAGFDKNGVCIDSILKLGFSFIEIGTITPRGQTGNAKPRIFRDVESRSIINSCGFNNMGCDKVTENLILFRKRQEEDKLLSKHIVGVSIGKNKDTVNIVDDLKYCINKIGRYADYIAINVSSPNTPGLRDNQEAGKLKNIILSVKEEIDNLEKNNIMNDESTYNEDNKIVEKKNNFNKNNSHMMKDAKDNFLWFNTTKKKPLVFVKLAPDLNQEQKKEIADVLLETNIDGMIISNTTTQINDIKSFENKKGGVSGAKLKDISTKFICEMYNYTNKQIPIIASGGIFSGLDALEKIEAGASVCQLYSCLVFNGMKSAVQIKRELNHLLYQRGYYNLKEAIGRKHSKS

`COC(=O)[C@@]1(Cc2ccc(OC)cc2)[C@H]2c3cc(C(=O)N4CCCC4)n(CCc4c[nH]c5cc(F)ccc45)c3C[C@H]2CN1C(=O)c1ccccc1`: the z-score in assay [1] was 0.866; in assay [2], -0.124; in assay [3], 0.172; in assay [4], -1.08; in [5] it was -0.758; in assay [6] it was -0.37. For the same compound, the z-score in assay [7] was 0.492 (inactive); in assay [8], -0.304; in [9] it was -0.662; in assay [10] it was 0.313 (inactive); in [11], -0.679; in assay [12], 1.15 (inactive). Also, the z-score in assay [13] is -0.502 (inactive); in assay [15], 0.964 (inactive); in [16], 0.473 (inactive); in assay [17] it was -0.29 (inactive); in [18], -0.141 (inactive); in assay [19], -0.642. For the same compound, the values for the composite z-score in assay [14] and in [20] were 0.461 (inactive) and 0.172, respectively.

`CC1CC/C=C\[C@H]2OC34C=CCN(Cc5ccccc5)C(=O)[C@H]3N(CCCCCO)C(=O)[C@@H]4C2C(=O)O1` (stereo not given in full): the z-score in [1] was 0.482; in assay [2], 0.449; in assay [3], -0.069; in assay [4], 1.51; in [5] it was 0.599; in assay [6], 0.647. Moreover, the z-score was -0.478 (inactive) in assay [7]; -0.514 in [8]; 1.12 in assay [9]; 0.374 (inactive) in assay [10]; -0.0371 in assay [11]; -0.308 (inactive) in assay [12]. The z-score in [13] is 0.521 (inactive); in assay [15], -0.565 (inactive); in assay [16], 0.0882 (inactive); in [17] it was 0.443 (inactive); in [18] it was 0.667 (inactive); in assay [19], 0.461. The composite z-score in [14] was -0.419 (inactive); in assay [20] it was -0.0062.

With `O=C1O[C@@H](c2ccccc2)[C@@H](c2ccccc2)N2[C@@H](c3ccc(OCCO)cc3)[C@]3(C(=O)Nc4ccccc43)[C@@H](C(=O)Nc3nc4ccccc4s3)[C@H]12`, the z-score in assay [1] is -0.328; in [2] it was -0.343; in assay [3] it was 0.27; in assay [4], -0.829; in [5], -1.17; in assay [6] it was -3.31. Besides, the z-score in assay [7] is 2.07 (inactive); in assay [8], -1.05; in assay [9], -1.86; in assay [10], -1.4 (inactive); in [11] it was -0.489; in assay [12], 0.0135 (inactive). Moreover, the z-score was -1.52 (inactive) in assay [13]; 3.18 (inactive) in assay [15]; 1.97 (inactive) in assay [16]; -0.595 (inactive) in assay [17]; 0.29 (inactive) in assay [18]; -1.55 in assay [19]. In addition, the composite z-score in [14] was -0.308 (inactive); in assay [20], 0.148.

Regarding `C[C@]1(C(=O)NCc2ccccc2)c2ccccc2C(=O)N(Cc2ccc(OC(F)(F)F)cc2)[C@H]1c1ccc(CO)cc1`, the z-score in [1] is 1.84; in assay [2] it was 1.12; in assay [3], 1; in [4], 0.318; in [5], 0.346; in [6], 3.56. The z-score was 0.777 (inactive) in [7]; -0.584 in [8]; -0.0466 in assay [9]; 1.46 (inactive) in assay [10]; 0.333 in assay [11]; -1.51 (inactive) in assay [12]. Also, the z-score was 1.51 (inactive) in assay [13]; 0.609 (inactive) in assay [15]; -0.593 (inactive) in assay [16]; 1 (inactive) in [17]; 0.806 (inactive) in assay [18]; 1.19 in assay [19]. Moreover, the composite z-score in assay [14] is -0.482 (inactive); in [20], -0.0872.

With `[N-]=[N+]=NCc1ccccc1C[C@]1(C(=O)O)N=C(c2ccc(OCCCO)cc2)O[C@H]1c1ccccc1CN=[N+]=[N-]`, the z-score in assay [1] is -0.437; in assay [2] it was 0.368; in [3], -0.302; in assay [4], -0.966; in assay [5], -1.53; in assay [6] it was -2.38. For the same compound, the z-score in assay [7] is -1.4 (inactive); in [8] it was -0.789; in assay [9] it was 0.432; in assay [10], 1.17 (inactive); in assay [11] it was 0.924; in [12], -3.5 (inactive). Moreover, the z-score is 0.349 (inactive) in [13]; 0.563 (inactive) in assay [15]; -1.05 (inactive) in assay [16]; 0.279 (inactive) in assay [17]; -0.717 (inactive) in [18]; -0.0479 in [19]. Moreover, the composite z-score was -2.16 (inactive) in assay [14] and -0.139 in assay [20].

Turning to `O=C(OCCF)C1=CCC(c2cccc(Cl)c2)O1` (stereo not given), the z-score in [1] is 0.558; in assay [2], -0.0426; in [3], 0.303; in assay [4] it was 1.17; in assay [5], 0.669; in assay [6], 0.89. The z-score was 1.15 (inactive) in assay [7]; -1.07 in assay [8]; -0.157 in [9]; -0.61 (inactive) in assay [10]; -0.185 in assay [11]; -2.59 (inactive) in [12]. For the same compound, the z-score is 0.0509 (inactive) in assay [13]; -0.212 (inactive) in assay [15]; -1.56 (inactive) in assay [16]; -0.18 (inactive) in assay [17]; 0.443 (inactive) in assay [18]; 0.122 in assay [19]. In addition, the values for the composite z-score in [14] and in assay [20] were -1.71 (inactive) and 0.0176, respectively.

For the compound `COCCOC(=O)N1C(=O)[C@@]2(c3cc(C#CCNC(N)=O)ccc31)[C@H](c1ccccc1OCCO)N1[C@H](c3ccccc3)[C@H](c3ccccc3)OC(=O)[C@H]1[C@@H]2C(N)=O`, the z-score in assay [1] is -0.0052; in [2], -0.131; in [3] it was -0.617; in [4], -0.456; in [5] it was 0.0352; in assay [6] it was -1.83. In addition, the z-score is 0.369 (inactive) in [7]; -0.115 in [8]; -1.08 in assay [9]; 0.0565 (inactive) in assay [10]; -0.554 in assay [11]; 1.91 (inactive) in assay [12]. The z-score is -0.279 (inactive) in assay [13]; 0.971 (inactive) in [15]; 2.64 (inactive) in [16]; -0.144 (inactive) in assay [17]; -0.375 (inactive) in assay [18]; 0.138 in [19]. Moreover, the composite z-score was 1.39 (inactive) in assay [14] and -0.0525 in assay [20].

Take `COCCCNC(=O)[C@@]1(CCC(=O)OC(C)(C)C)N=C(c2ccc(OCCCO)cc2)O[C@H]1c1ccccc1CN=[N+]=[N-]`: the z-score in assay [1] was 0.463; in assay [2], 0.892; in assay [3], -0.244; in assay [4] it was 0.153; in assay [5], -0.853; in assay [6], 0.88. Moreover, the z-score was -0.736 (inactive) in [7]; 0.665 in [8]; 0.5 in assay [9]; 0.155 (inactive) in assay [10]; 0.495 in assay [11]; -0.78 (inactive) in assay [12]. The z-score is -0.0488 (inactive) in assay [13]; -0.167 (inactive) in [15]; 0.424 (inactive) in assay [16]; 0.481 (inactive) in [17]; -0.28 (inactive) in assay [18]; 0.423 in [19]. Besides, the composite z-score in assay [14] is -0.256 (inactive); in assay [20], -0.212.
